Source: paper PMC5540273 (PLoS ONE, 2017)
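Further: KINOMEscan kinase panel screen.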

These molecules were tested on PAK1. Details: concentration: 1 μM, replicates: in singlicate; n = 1.
For `NS(=O)(=O)c1cccc(-c2ccc3ncc(N4CCOCC4)nc3c2)c1` [GSK1535721], the “%Inh” value was 17%.
In the case of `CN1c2ccc(CNc3ccc(F)cc3)cc2-c2c(cnn2C)S1(=O)=O`, the “%Inh” value is reported as 0%.
`Cc1cn2c(=O)cc(N3CCOCC3)nc2n1Cc1cccc(Cl)c1Cl` [GSK2334006] was tested, and the “%Inh” value was 12%.
With `CC(C)(C)n1cnc2c(N)ncnc21` [SKF-97359] the “%Inh” value was 0%.
With `O=c1cc(N2CCOCC2)nc2n(Cc3cccc(F)c3)ccn12` [GSK2297430] the “%Inh” value was 18%.
`O=C(c1ccc(-c2cc(-c3c[nH]nc3-c3ccccn3)ccn2)cc1)N1CCOCC1` [GW812171] was tested, and the “%Inh” value was 7%.
With `COc1ccc(Nc2nccc(N3CCC(NC(=O)Nc4cccc(C(C)=O)c4)C3)n2)cc1` (stereo not drawn) [GSK1379731] the “%Inh” value was 0%.
For `Cc1ccc(NC(=O)c2ccnc(N3CCN(C)CC3)c2)cc1-c1ccc(C(=O)NCC2CC2)cc1` [GW775604], the “%Inh” value was 9%.
For `Nc1nccc(-c2c(-c3ccc(F)cc3)ncn2C2CCN(CC(F)(F)F)CC2)n1` [SB-236560], the “%Inh” value was 0%.
With `Cc1nnc(-c2ccc3ncc(-c4ccc(S(C)=O)cc4)n3c2)o1` (stereo not drawn) the “%Inh” value was 17%.
For `CN(C1=C(c2ccccc2)C(=O)NC1=O)c1ccccc1` [SB-334860], the “%Inh” value was 0%.
`CSc1ccc(-c2cc3ncnc(SCC(=O)O)c3s2)cc1` was tested, and the “%Inh” value was 0%.
`O=C1Cc2cc(Nc3nc(NCc4cccc(S(=O)(=O)C(F)(F)F)c4)ncc3C(F)(F)F)ccc2N1` was tested, and the “%Inh” value was 0%.
In the case of `Cc1ccc(C(=O)NCC(N)=O)cc1-n1c(C)cc(OCc2ccc(F)cc2F)c(Br)c1=O`, the “%Inh” value is reported as 16%.
In the case of `CN(C(=O)c1ccc(-c2cc(-c3c[nH]nc3-c3ccccn3)ccn2)cc1)C1CCOCC1` [GW810083], the “%Inh” value is reported as 0%.
With `c1ccc(-c2cc(-c3c[nH]nc3-c3ccccn3)ccn2)cc1` [GW576604] the “%Inh” value was 16%.
`COc1cc2c(cc1OC[C@@H](O)CO)ncc1c3ccc(C#N)cc3[nH]c21` was tested, and the “%Inh” value was 0%.
With `CCCCCc1nc2c(N)ncnc2n1CCCCC` [SKF-97255] the “%Inh” value was 12%.
In the case of `Fc1ccc(-c2ncn(CCCN3CCOCC3)c2-c2cccnc2)cc1` [SB-211743], the “%Inh” value is reported as 15%.
For `Cc1cccc(Cn2ccn3c(=O)cc(N4CCOCC4)nc23)c1` [GSK2297542], the “%Inh” value was 18%.
With `Fc1ccc(-c2nn3c(OCC(F)(F)F)cccc3c2-c2ccncc2)cc1` [GW514784] the “%Inh” value was 0%.
With `COc1cc2c(cc1OCCN1CCN(C)CC1)ncc1c3ccc(C#N)cc3[nH]c21` the “%Inh” value was 24%.
With `COc1ccc(COc2cc(-n3cnc4ccccc43)sc2C(N)=O)cc1` [GSK1024304] the “%Inh” value was 1%.
For `O=C(NOCC1CC1)c1ccc(F)c(F)c1Nc1ccc(I)cc1Cl`, the “%Inh” value was 0%.
With `Cc1c2ccc(N(C)c3ccnc(Nc4cccc(S(N)(=O)=O)c4)n3)cc2nn1Cc1ccccc1.Cl.Cl` [GW787226] the “%Inh” value was 32%.
For `O=c1cc(N2CCOCC2)nc2n(Cc3cccc(C(F)(F)F)c3)ccn12` [GSK2297543], the “%Inh” value was 6%.
For `Cc1nnc(-c2ccc(C)c(-c3ccc(C(=O)Nc4ccc(NS(C)(=O)=O)cc4)cc3)c2)o1` [GW702865], the “%Inh” value was 10%.
For `O=C(NCCNc1ccnc(Nc2ccc(F)cc2)n1)c1cc2ccccc2s1` [GSK1379874], the “%Inh” value was 6%.
With `Cc1nnc(-c2ccc3occ(-c4ccc(C(C)O)cc4)c3c2)o1` (stereo not drawn) the “%Inh” value was 14%.
For `CCn1cnc2c(N)ncnc21` [GW345098], the “%Inh” value was 9%.
With `N#Cc1c(N2CCOCC2)sc(-c2ccn[nH]2)c1-c1ccc(Cl)cc1` the “%Inh” value was 10%.
For `Cl.Oc1cccc(Nc2ccnc3cc(-c4ccncc4)ccc23)c1` [GW494601], the “%Inh” value was 0%.
In the case of `O=C(NCCNc1ccnc(Nc2ccc(F)cc2)n1)Nc1ccccc1F` [GSK1379880], the “%Inh” value is reported as 2%.
